# The panel holds about 83,000 compounds, 20% with a hit somewhere; the sample as a whole holds those more often.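 Method: cells in 96-well plates; compound added at one concentration; 48 h incubation; percent growth measured; values under 10 scored active.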 A number with no mark means an inactive call. Activity calls are given as the source filed them.
# Tested on: HL-60(TB) leukemia
# Assay: NCI-60 one-dose screen, 48 h (100 = growth as untreated, 0 = no growth, -100 = all killed)
# Settings: 10 µM unless noted
row,SMILES,growth
1,O=c1c2ccccc2nc(COc2ccccc2)n1/N=C/C=C/c1ccccc1,107%
2,CC(C)(C)Nc1nc2c(OCCc3ccccc3)cccn2c1-c1cccc(F)c1,-30.2% (active)
3,COc1cc2oc(-c3cccc(NC(=O)c4cc(NC(=O)[C@H](C)N)ccc4Cl)c3)cc(=O)c2c(OC)c1OC,97.2%
4,O=C(c1cccc(F)c1)n1ccc2cc(NC(=S)Nc3cccnc3)ccc21,85.8%
5,COc1ccc(/C=N/NC(=O)c2c(N)nn(C)c2Nc2ccccc2)cc1Oc1ccccc1,100%
6,Cc1nn(-c2ccccc2)cc1/C=N/Nc1nc(Nc2ccccc2)nc(Nc2ccc(S(N)(=O)=O)cc2)n1,4% (active)
7,O=C(NNc1nc2cc(F)c(F)cc2n2cccc12)c1ccncn1,0.0559% (active)
8,CC[C@H](CC[C@@H](C)[C@H]1CC[C@H]2[C@@H]3CC(=O)C4=CC(=O)/C(=C/c5ccc([N+](=O)[O-])cc5)C[C@]4(C)[C@H]3CC[C@]12C)C(C)C,83.5%
9,Cc1cc(C)cc(NC2=C(Cl)C(=O)c3nc(C)ccc3C2=O)c1,34.5%
10,CCOC(=O)c1c(NCC(=O)Nc2cccc(Cl)c2)sc2c1CCCC2,90.8%
11,CNC(=O)c1cc(Oc2ccc3c(c2)sc2nc(-c4ccc(N(C)C)cc4)cn23)ccn1,5.28% (active)
12,COc1ccc(-c2cc(C(=O)N=Nc3c(O)[nH]c4ccccc34)c3ccccc3n2)cc1OC,106%
